Assay results as given in PubChem BioAssay AID1851 (National Center for Advancing Translational Sciences (NCATS), 2009).
The campaign covered roughly 16,000 compounds. About 4,000 (25%) were called active. Not shown: some 26% with an inconclusive outcome. A selection follows. Values without a mark were called inactive. Calls follow the shape of the dose curve; as a rule, active = well fitted curve in the direction sought with a large enough effect; inconclusive = small, poorly fitted or top-dose-only effect, or effect the other way; inactive = no such curve, though single readings can be large or run the other way.

What follows are compounds tested against Cytochrome P450 2C9 (Homo sapiens) (UniProt P11712) (assay: Cytochrome panel assay with activity outcomes). Conditions: recombinant CYP, pro-luciferin dealkylation, luminescence, p450-cyp2c9; series mostly up to 57.1 µM; activity, negative = inhibition: at the top concentration.
Chain of Cytochrome P450 2C9 (Homo sapiens) (P11712 whole entry, looked up): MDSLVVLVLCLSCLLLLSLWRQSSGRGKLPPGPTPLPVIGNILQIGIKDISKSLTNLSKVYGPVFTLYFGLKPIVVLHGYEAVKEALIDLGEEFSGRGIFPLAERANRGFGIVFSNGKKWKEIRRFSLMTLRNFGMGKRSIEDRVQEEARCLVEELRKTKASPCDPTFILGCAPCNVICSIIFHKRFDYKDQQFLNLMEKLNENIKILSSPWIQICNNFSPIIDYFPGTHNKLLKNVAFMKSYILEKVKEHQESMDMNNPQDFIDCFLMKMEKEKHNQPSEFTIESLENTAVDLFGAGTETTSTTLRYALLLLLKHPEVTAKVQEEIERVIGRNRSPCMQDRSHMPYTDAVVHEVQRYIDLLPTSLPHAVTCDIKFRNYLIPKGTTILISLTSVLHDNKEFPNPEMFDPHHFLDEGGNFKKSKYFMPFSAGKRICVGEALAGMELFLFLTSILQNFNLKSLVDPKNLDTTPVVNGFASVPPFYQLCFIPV
% is scaled to controls: 0 for no effect and ±100 for the full control effect.

Compound | activity, negative = inhibition | AC50
COc1ccc([C@@H]2CNC(=O)C2)cc1OC1CCCC1 |  | inactive
NC(=S)N/N=C/c1ccccc1OCc1cccc(Cl)c1 |  | 1.58 µM (active)
COc1ccc(-n2c(=O)c(-c3ccccc3)nc3cnc(N4CCOCC4)nc32)cc1 | -1.43% | 
N[C@H](CCCP(=O)(O)O)C(=O)O | -10.4% | 
CCOc1cccc(/C(O)=C2/C(=O)C(=O)N(Cc3cccnc3)C2c2ccco2)c1 (configuration not stated) |  | 1.58 µM (active)
N#C/C(=C\c1ccc(O)c(O)c1)C(=O)Nc1ccccc1 | -18.9% | 
C/C(CCC(=O)OC[C@@H]1O[C@H](C#Cc2ccccc2)C=C[C@@H]1Oc1ccc(C)cc1)=N/O[C@@H](C)CN1CCCCc2nc(C)c(C)cc21 | -2.52% [at 11.4 µM] | 
CN(C)CCO[C@@H](c1ccc(Cl)cc1)c1ccccn1 | -11.5% [at 25.6 µM] | 
COC(=O)N1CCC2(CCCN(C(=O)Nc3ccc(OC)cc3)C2)CC1 | -12% | 
CC1CCCC(NC(=O)C2CCN(S(=O)(=O)N3CCOCC3)CC2)C1C (configuration not stated) | -4.6% | 
Cc1ccc(C(=O)C(OC(=O)COc2ccccc2C)c2ccccc2)cc1 (configuration not stated) |  | 15.8 µM (active)
COc1ccc(S(=O)(=O)N/N=C(/C)c2cccc(NC(=O)c3ccccc3Cl)c2)cc1 |  | 0.2 µM (active)
CC(C)CO/N=C1/C[C@@H](O)[C@@H](O)[C@@H]2[C@@H]3C(=O)N(Cc4ccc5c(c4)OCO5)C(=O)[C@H]3CC[C@H]12 | -12.4% [at 11.4 µM] | 
S=C(Nc1ccccc1)Nc1ccc(OCc2ccccc2)cc1 | -35.1% | 
CO/N=C(\C)CCN1CCCc2nc(C)c(C)cc21 | -0.836% [at 11.4 µM] | 
COCCn1c(=O)c(-c2cn(C)c3ccccc23)nc2cnc(Oc3ccccc3)nc21 | -19% | 
CC(C)CO/N=C1/[C@H]2O[C@@H]2[C@@H](O)[C@H]2[C@H]1CCn1c(=O)n(C)c(=O)n12 | -1.24% [at 11.4 µM] | 
COc1cccc(NC(=O)CSc2nnc(CN3CCOCC3)n2C)c1 | -27.8% | 
COCC(=O)Nc1c(I)c(C(=O)NC[C@@H](O)CO)c(I)c(C(=O)N(C)C[C@@H](O)CO)c1I | -13.9% [at 25.6 µM] | 
CCN1CCCC1CNC(=O)CSCc1nc(-c2ccccc2C)oc1C (configuration not stated) | -23.8% | 
CC(C)NC(=O)N1CC[C@@]2(CCCN(C(=O)c3cccn3C)C2)C1 | 8.02% | 
CCn1cnc2sc(C(=O)N3CCN(c4ccc(OC)cc4)CC3)c(C)c2c1=O |  | 7.94 µM (active)
COc1ccc(NC2=NCC(=O)N2Cc2cccs2)cc1 |  | 14.1 µM (active)
COc1ccc(CCNc2cc(-c3ccccc3)nc3ncnn23)cc1 |  | 5.62 µM (active)

Compound | activity, negative = inhibition | AC50
C/C(CC(=O)NCc1ccco1)=N\NC(=O)Cc1ccccc1 |  | inactive
O=C(c1ccccc1)c1ccc(OCC(O)CN2CCN(Cc3ccccc3)CC2)cc1 (configuration not stated) |  | 12.6 µM (active)
CC(=O)CCCCn1c(=O)c2c(ncn2C)n(C)c1=O | -1.76% [at 25.6 µM] | 
Cc1ccc2nc(CC(=O)c3ccc4ccccc4c3)c(=O)[nH]c2c1 | -7.8% [at 11.4 µM] | 
O=C(O)c1cc(N=Cc2ccccc2O)cc(C(=O)O)c1 | 7.44% [at 11.4 µM] | 
O=c1cc(-c2ccccc2)[nH]c2nc(Cl)ccc12 | -2.02% | 
CCC(Sc1nc2n[nH]c(C)c2c(=N)n1-c1cccc(Cl)c1)C(=O)NCCOC (configuration not stated) |  | 4.47 µM (active)
CN(Cc1ccco1)c1ncnc2ccc(-c3ccoc3)cc12 | -10.5% [at 2.29 µM] | 
CC(C)CN1CCCC2(CCN(C(=O)c3cccc(F)c3)CC2)C1 | -4.81% | 
C/C(=N\NC(=O)c1ccccc1C)c1ccc(NC(=O)c2cccs2)cc1 |  | 14.1 µM (active)
O=S(Cc1ccc(Br)cc1)Cc1nnc(SCc2ccc(Cl)cc2)n1-c1ccccc1 (configuration not stated) |  | 10 µM (active)
CCOc1cc(CNCCCN2CCOCC2)cc(Br)c1OCC(=O)Nc1cccc(C(F)(F)F)c1 | -9.88% | 
Cc1noc(C)c1-c1ccc2ncnc(N(C)C)c2c1 | 10.9% [at 2.29 µM] | 
Clc1cccc(Nc2ncnc3ccc(Br)cc23)c1 |  | 14.1 µM (active)
CCOc1cc(CN2CCN(c3ccc(C(C)=O)cc3)CC2)ccc1OC | -29% | 
c1nc(NC2CCNCC2)c2cc(-c3ccoc3)ccc2n1 | -8.97% [at 2.29 µM] | 
C=CCn1c(SCC(=O)N2CCc3ccccc3C2)nc2ccccc2c1=O |  | 0.2 µM (active)
Cc1ccc(CNC(=O)Cn2cncn2)cc1 | -26.5% | 
c1cn(-c2ncnc3ccc(-c4ccoc4)cc23)cn1 | -25.3% [at 2.29 µM] | 
COc1cccc(-c2nc(NC3CCNCC3)c3ccccc3n2)c1 | 11.6% [at 2.29 µM] | 
N#Cc1c(-c2ccccc2)nc(-c2ccccc2)[nH]c1=O |  | 0.316 µM (active)
COCCn1c(=O)c(-c2ccc(F)c(F)c2)nc2cncnc21 |  | inactive
O=C(c1cnccn1)N1CCC2(CCCN(c3ccccn3)C2)CC1 | -3.22% | 
